IL1B cytotox: cytotoxicity in IL-1B stimulated HUVEC, primary screen, cytotoxicity control for IL-1B NFkB translocation project, imaging, Hoechst nuclear count, IL-1B stimulus. cell count reduction, % at 2 µM. AID 845, 2007. 94,000 tested, 0.41% active. HUVEC cell count loss;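 active = cell count reduction more than 3 SD above the screen-wide mean, cut at about 70% in these data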
VCAM1 TNFa inh: inhibitors of TNFa-induced VCAM1 expression, primary screen, imaging, HUVEC, TNFa stimulus, immunofluorescence | HUVEC TNFa-induced VCAM-1 immunofluorescence, high-content imaging | inhibition, % at 2 µM | 95,000 tested, 0.48% active | AID 802, 2007;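 active = inhibition above the batch mean plus 3 SD, with images confirmed as a hit by eye, cut at about 37% in these data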
NFkB transloc inh: inhibitors of IL-1B driven NFkB p65 nuclear import, primary screen, imaging, HUVEC, IL-1B stimulus, high-content imaging. HUVEC IL-1B NFkB p65 nuclear translocation imaging. 94,000 tested, 0.43% active. inhibition, % at 2 µM;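 active = inhibition above about 30% together with a positive call from visual inspection of the well image, limit read from the data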;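 note: nuclear over cytoplasmic p65 intensity ratio measured by imaging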
E-sel TNF inh: E-selectin induction blockers in HUVEC – imaging, immunofluorescence, high content, primary screen; HUVEC TNFa-induced E-selectin immunofluorescence; inhibition, % at 2 µM; 120,000 tested, 0.71% active; AID 1246, 2008;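 active = inhibition above the batch mean plus 3 SD, and confirmed as a hit on visual image review, cut at about 43% in these data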
IL1B NFkB pot: enhancers of NFkB p65 translocation in HUVEC – imaging, IL-1B stimulus, high-content imaging, primary screen; HUVEC IL-1B NFkB p65 nuclear translocation imaging; activation, % at 2 µM; 94,000 tested, 0.3% active;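 active = activation above 40%, about the mean plus 3 SD, also judged a hit on visual image review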;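 note: percent activation is computed from the nuclear over cytoplasmic p65 intensity ratio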
HUVEC tox TNFa: cytotoxicity in TNFa-stimulated HUVEC, primary screen, cytotoxicity control for VCAM1 expression modulator project, imaging, Hoechst nuclei count. HUVEC TNFalpha-stimulated, Hoechst cell count. cell count reduction, % at 2 µM. 93,000 tested, 0.17% active. AID 848, 2007;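 active = cell count reduction exceeding the screen mean by over 5 SD, scaled to untreated wells per plate, cut at about 78% in these data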;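 note: cells counted after 24 h of TNF alpha exposure following the 1 h pretreatment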
Hits are given with their value; – = inactive; ? = inconclusive; · = no result given. In the library only some 1.7% were active in any assay of this set; here they are far more common.

SMILES	IL1B cytotox	VCAM1 TNFa inh	NFkB transloc inh	E-sel TNF inh	IL1B NFkB pot	HUVEC tox TNFa
Cc1cccc(N(C)S(=O)(=O)c2ccc3[nH]c(=O)c(=O)[nH]c3c2)c1	73	–	–	–	–	–
CC(=O)NC(CC(=O)Nc1nc(C)cs1)c1ccccc1 (stereo unspecified)	·	·	·	–	·	·
O=C(NCc1ccccn1)C1C2C=CC(C2)C1C(=O)Nc1ccc(F)cc1 (stereo unspecified)	–	–	–	–	–	–
Cc1cc(C)n(C(=O)c2ccc(NC(=O)C3COc4ccccc4O3)cc2)n1 (stereo unspecified)	–	98	–	–	–	85
CSc1ccc(-c2nnn(Cc3ccc(Br)cc3)n2)cc1	–	–	–	–	58	–
Cc1ccc2nc(SCC(=O)Nc3cc(C(F)(F)F)ccc3N3CCOCC3)[nH]c2c1	–	91	–	–	–	–
COc1ccc(NC(=O)C2CCCNC2)cc1OCC(C)C (stereo unspecified)	–	–	–	–	–	–
CC(C)NS(=O)(=O)c1ccc2c(c1)NCC2	·	·	·	–	·	·
CCNc1nc(NCC)n2c(SCc3nc4ccccc4c(=O)[nH]3)nnc2n1	–	–	–	–	–	–
O=C1Nc2ccc(S(=O)(=O)N3CCOCC3)c3cccc1c23	–	89.2	–	–	–	–
COc1ccc(CCNS(=O)(=O)c2ccc(N3CCCC3=O)cc2)cc1	–	–	–	–	–	–
COc1ccc(CCN(C)c2ccc(S(=O)(=O)N3CCCC3)cn2)cc1OC	·	·	·	76	·	·
CCN(C(=O)CCS(=O)(=O)c1ccc(Br)cc1)c1ccc2c(c1)OCO2	·	·	·	96	·	·
Cc1ccc(Cn2c(C(=O)NCCCN3CCOCC3)cc3sccc32)cc1	·	·	·	–	·	·
CCSc1nc2sc3c(c2c2nnc(SCC(=O)NCc4ccco4)n12)CCCC3	–	–	–	–	–	–
N/C(=N\c1nc(CSc2ccc(Cl)cc2)cc(=O)[nH]1)Nc1cccc2ccccc12	–	–	–	70	–	–
O=C(CN(CC1CCCO1)C(=O)CCC(=O)Nc1nccs1)NCC1CCCO1 (stereo unspecified)	–	–	–	–	–	–
COc1ccc(NC(=O)/C(Cl)=C(/Cl)S(=O)(=O)Cc2ccccc2)cn1	–	–	–	–	68	–
O=C(O)Cn1nc(C(F)(F)F)c2c1CCC2	–	–	–	–	–	–
NC(=O)CC(NC(=O)OCc1ccccc1)C(=O)O (stereo unspecified)	–	–	–	–	–	–
Cc1ccc(Cn2ncc3c(N4CCN(C5CCCC5)CC4)ncnc32)cc1	·	·	·	100	·	·
COc1ccc(C(=O)CN2C(=O)NC3(CCCc4ccccc43)C2=O)cc1OC (stereo unspecified)	–	–	–	100	–	–
O=C(Nc1ccccc1C(=O)N/N=C/c1ccco1)c1ccc(F)cc1	·	·	·	94	·	·
O=C(NC(NC1CCS(=O)(=O)C1)C(=O)c1cccs1)c1ccccc1 (stereo unspecified)	–	94	–	–	–	–
Cc1ccccc1C(=O)Nc1ccccc1C(=O)N/N=C\c1ccco1	–	–	–	–	–	–
SMILES	IL1B cytotox	VCAM1 TNFa inh	NFkB transloc inh	E-sel TNF inh	IL1B NFkB pot	HUVEC tox TNFa
CN1CCN(C(c2ccc(F)cc2)c2nnnn2Cc2cccs2)CC1 (stereo unspecified)	·	·	·	57	·	·
Cc1cc(=O)n2nc(-c3ccccc3)sc2c1C#N	·	·	·	95	·	·
CCOCC(=O)Nc1nnc(COC)s1	–	–	–	–	–	–
C/C(=N\O)c1ccc2c3ccccc3n(C)c2c1	–	41	–	·	–	–
COc1ccc(OC)c(CCNC(=O)CS(=O)(=O)Cc2nc(-c3ccccc3C)oc2C)c1	–	–	–	–	–	–
COC(=O)c1c(-c2ccccc2)csc1NC(=O)CSc1ncnc2sc(C)c(C)c12	89	–	–	–	–	–
O=C(Oc1ccc2ccc(=O)oc2c1)N1CCOCC1	–	90.2	–	·	–	79.0
CCCc1cc(O)c2c(C)cc(=O)oc2c1	–	–	–	–	–	–
CNC(=O)c1sc(-c2ccc(Cl)cc2)nc1C	75	–	–	·	–	–
Clc1ccc(-n2ncc3c(NCc4ccc5c(c4)OCO5)ncnc32)cc1	–	80	–	–	–	–
COc1ccc(OCCN2C(=O)NC(C)(c3ccc(C)cc3)C2=O)cc1 (stereo unspecified)	–	–	–	–	–	–
CCOc1ccc(S(=O)(=O)N(C)CCO)cc1-c1nc2c(C(C)(C)C)nn(C)c2c(=O)[nH]1	–	–	–	·	–	–
C=CCn1nnc2sc3c(c2c1=O)CCC(C)C3 (stereo unspecified)	–	–	48.2	–	–	–
Clc1ccc(-c2nnc3sc(-c4ccc(Br)o4)nn23)cc1	–	–	–	–	–	–
O=C(CSc1nc2ccccc2c(=O)[nH]1)Nc1ccc(S(=O)(=O)N2CCCC2)cc1	–	–	31	–	–	–
Cc1ccc(CCNC(=O)Cn2cccc2)cc1	88	–	98	–	–	–
C[C@@H]1CC[C@@]2(O[C@H](CCO)C[C@@H](O)[C@@H]2O)O1	·	·	·	64	·	·
O=C(COc1ccccc1)Nc1ccccc1N1CCN(c2ccc(F)cc2)CC1	–	–	–	–	–	–
CC(C)C(c1nnnn1C1CCCC1)N1CCN(C(=O)c2ccco2)CC1 (stereo unspecified)	–	–	–	–	–	–
O=C(Nc1nc2ccccc2[nH]1)c1cc2ccccc2o1	·	·	·	–	·	·
O=C(NCc1ccc2c(c1)OCO2)c1ccc(=O)[nH]c1	–	–	–	–	–	–
Cc1cc(NS(=O)(=O)c2ccc(NC(=O)COc3ccc(Cl)cc3)cc2)no1	88	–	99	–	–	·
COc1cccc(C2C3=C(CC(C)(C)CC3=O)Nc3n[nH]c(C)c32)c1 (stereo unspecified)	·	·	·	–	·	·
OCCN=C(c1ccccc1)C12CN3CN(CN(C3)C1)C2	–	60	–	·	?	–
CC1CC(=O)Nc2ccccc2S1(=O)=O (stereo unspecified)	·	·	·	84.4	·	·
SMILES	IL1B cytotox	VCAM1 TNFa inh	NFkB transloc inh	E-sel TNF inh	IL1B NFkB pot	HUVEC tox TNFa
CCNC(=O)NC(=O)C(C)OC(=O)CCCSc1nc2ccccc2s1 (stereo unspecified)	·	·	·	–	·	·
O=C(Nc1ccc(Cl)cc1)c1cc2nc(-c3ccco3)cc(C(F)(F)F)n2n1	–	–	–	78.4	–	–
Cc1cccc2cc(C#N)c(SCC(=O)N3CC(=O)Nc4ccccc43)nc12	–	94.3	–	–	–	–
O=C1Nc2ccc(S(=O)(=O)N3CCCC3)c3cccc1c23	–	–	–	–	–	–
COc1ccc(NC(=O)/C(Cl)=C(/Cl)S(=O)Cc2ccc(Cl)cc2)cn1 (stereo unspecified)	·	·	·	100	·	·
COC(=O)c1ccccc1NC(NC(=O)c1ccco1)C(=O)c1ccc(C)cc1 (stereo unspecified)	–	62	–	–	–	86

Bioassay records (PubChem BioAssay)
